# Reference: the supplement of paper PMC12350171
# Structures can show the parent of a compound that is named as a salt. Unmarked numbers belong to inactive results.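 The calls were made as follows: active = normalised median growth AUC below 0.1 of DMSO control; inactive = AUC 0.1 or higher.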
# Test system: S. enterica typhimurium WT
# Assay: growth AUC normalised to DMSO control (median) (fraction of control); higher = less growth inhibition, active = hit call of the paper
# Details: 20 µM
# Outline: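 Anaerobic growth was tracked hourly at OD578 for 24 h in 96-well plates of mGAM seeded at OD578 0.01 with each approved-drug library compound at 20 μM and 1% DMSO. Strains had first been passaged twice overnight without oxygen. Three biological replicates were run. The reported median is the area under the curve, calculated by the trapezoidal rule on curves truncated at entry into stationary phase and normalised to vehicle wells on the same plate.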
# 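Also: active when median AUC fell below 0.1.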
row,Compound,growth AUC normalised to DMSO control
1,CC1=C(C)C(=O)C(C(CCCCCC(=O)O)c2ccccc2)=C(C)C1=O (configuration not stated) [Seratrodast],1.01
2,N=C(N)c1ccc(OCCCCCOc2ccc(C(=N)N)cc2)cc1 [Pentamidine isethionate],0.999
3,NS(=O)(=O)c1cc2c(cc1Cl)NC(Cc1ccccc1)NS2(=O)=O (configuration not stated) [Benzylhydrochlorothiazide],1
4,Cc1cn([C@H]2C[C@H](N=[N+]=[N-])[C@@H](CO)O2)c(=O)[nH]c1=O [Zidovudine],0.304
5,CCOC(=O)c1ccc(C#Cc2ccc3c(c2)C(C)(C)CCS3)nc1 [Tazarotene],1
6,COc1ccc2c(c1)c(CC(=O)O)c(C)n2C(=O)c1ccc(Cl)cc1 [Indomethacin],1.01
7,C[C@H]1[C@H](OC(=O)CCC(=O)O)O[C@@H]2O[C@@]3(C)CC[C@H]4[C@H](C)CC[C@@H]1[C@@]24OO3 [Artesunate],1
8,O=c1[nH]cnc2c1ncn2[C@H]1CC[C@@H](CO)O1 [Didanosine],0.992
9,C[C@]12CC[C@@H]3c4ccc(O)cc4CC[C@H]3[C@@H]1C[C@@H](O)[C@@H]2O [Estriol],1
10,CN(C/C=C/C#CC(C)(C)C)Cc1cccc2ccccc12 [Terbinafine],1.01
11,COc1cc([C@@H]2c3cc4c(cc3[C@@H](O[C@@H]3O[C@@H]5CO[C@@H](C)O[C@H]5[C@H](O)[C@H]3O)[C@H]3COC(=O)[C@H]23)OCO4)cc(OC)c1O [Etoposide],1
12,Nc1c2ccccc2nc2ccccc12 [Aminacrine],0.902
13,CCN1CCN(C(=O)N[C@@H](C(=O)N[C@@H]2C(=O)N3[C@@H]2SC(C)(C)[C@@H]3C(=O)O)c2ccccc2)C(=O)C1=O [Piperacillin sodium salt],0.734
14,O=C(C1CCCCC1)N1CC(=O)N2CCc3ccccc3C2C1 (configuration not stated) [Praziquantel],1.01
15,CC(=O)[C@H]1CC[C@H]2[C@@H]3CCC4=CC(=O)CC[C@]4(C)[C@H]3CC[C@]12C [Progesterone],1.02
16,CN1CC(O)c2cc(N=NC(N)=O)c(O)cc21 (configuration not stated) [Carbazochrome],0.999
17,O=c1[nH]c(=O)n([C@H]2C[C@H](O)[C@@H](CO)O2)cc1C(F)(F)F [Trifluridine],0.964
18,CC(C(=O)O)c1ccc2c(c1)CC(=O)c1ccccc1S2 (configuration not stated) [Zaltoprofen],0.998
19,C=C(CC)C(=O)c1ccc(OCC(=O)O)c(Cl)c1Cl [Ethacrynic acid],1
20,O=c1[nH]c(=O)n([C@H]2C[C@H](O)[C@@H](CO)O2)cc1/C=C/Br [Brivudine],1
21,CCCCCCOc1ccccc1C(N)=O [Exalamide],1
22,Cc1ncc([N+](=O)[O-])n1CCO [Metronidazole],1.04
23,CCCC(=O)Nc1ncnc2c1ncn2[C@@H]1O[C@@H]2COP(=O)(O)O[C@H]2[C@H]1OC(=O)CCC [Bucladesine sodium salt],1.01
24,CC(C)C[C@H](NC(=O)[C@@H](O)[C@H](N)Cc1ccccc1)C(=O)O [Ubenimex],1
25,O=C(Oc1ccccc1)c1ccccc1O [Phenyl salicylate],1.01
26,CC(C)(C)NCC(O)CSc1nc(-c2ccc(C(N)=O)s2)cs1 (configuration not stated) [Arotinolol hydrochloride],0.996
27,Cc1ncc(C[n+]2csc(CCO)c2C)c(N)n1 [Thiamine hydrochloride],0.998
